This is part of a sample that, as a whole, favours compounds with a hit. Of some 83,000 tested, about 20% had one in any assay.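 96-well plates, one dose, 48 hours. Percent growth reported; active if below 10.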 Unmarked numbers belong to inactive results. The source made the active and inactive calls.
Key:
Experiment in all cases: NCI-60 one-dose screen, 48 h (100 = growth as untreated, 0 = no growth, -100 = all killed)
Conditions in all cases: 10 µM unless noted
NCI-H23 lung = system: NCI-H23 lung
NCI-H226 lung = system: NCI-H226 lung
NCI-H322M lung = system: NCI-H322M lung
HOP-62 NSCLC = system: HOP-62 NSCLC
NCI-H460 lung = system: NCI-H460 lung
HOP-92 NSCLC = system: HOP-92 NSCLC
NCI-H522 lung = system: NCI-H522 lung
A549/ATCC NSCLC = system: A549/ATCC NSCLC
786-0 renal = system: 786-0 renal
COLO 205 colon = system: COLO 205 colon
DU-145 prostate = system: DU-145 prostate
K-562 leukemia = system: K-562 leukemia
MALME-3M melanoma = system: MALME-3M melanoma
MDA-MB-231 breast = system: MDA-MB-231 breast
RXF 393 renal = system: RXF 393 renal
SF-268 CNS = system: SF-268 CNS
SF-295 CNS = system: SF-295 CNS
SF-539 CNS = system: SF-539 CNS
UACC-257 melanoma = system: UACC-257 melanoma
M14 melanoma = system: M14 melanoma

Row | SMILES | growth (NCI-H23 lung) | growth (NCI-H226 lung) | growth (NCI-H322M lung) | growth (HOP-62 NSCLC) | growth (NCI-H460 lung) | growth (HOP-92 NSCLC) | growth (NCI-H522 lung) | growth (A549/ATCC NSCLC) | growth (786-0 renal) | growth (COLO 205 colon) | growth (DU-145 prostate) | growth (K-562 leukemia) | growth (MALME-3M melanoma) | growth (MDA-MB-231 breast) | growth (RXF 393 renal) | growth (SF-268 CNS) | growth (SF-295 CNS) | growth (SF-539 CNS) | growth (UACC-257 melanoma) | growth (M14 melanoma)
1 | CCOC(=O)c1c2c(n3ccc(C)cc13)C(=O)c1ccccc1C2=O | 85.5% | 98.1% | 77% | 106% | 58.7% | 87.8% | 70.5% | 62.5% | 97.3% | 108% | 102% | 75.7% | 103% | 90.2% | 95.6% | 96.3% | 98.5% | 102% | 78.2% | 84.6%
2 | CCCCC(=O)Nc1ncc(Cc2ccc(Cl)cc2)s1 | 90.3% | 82% | 86.8% | 68.8% | 60.7% | 69.7% | 50.1% | 53.1% | 80.7% | 76.5% | 89% | 37.5% | 81.3% | 62.3% | 56.4% | 79.6% | 74.6% | 73.5% | 80.7% | 61.1%
3 | CCOC(=O)c1cc(C(=O)c2cc(OC)c(OC)c(OC)c2)n2ccc(-c3ccncc3)cc12 | 94.8% | 95.9% | 106% | 90.1% | 97.4% | 65.8% | 68.7% | 80% | 90.2% | 103% | 103% | 98.7% | 87.5% | 70.2% | 95.3% | 96.4% | 113% | 93.9% | 80.8% | 101%
4 | COc1cc(CNS(=O)(=O)c2ccc(C)cc2)ccc1OCc1cn(-c2ccc(F)cc2)nn1 | 79.6% | 71.4% | 102% | 102% | 103% | 86.4% | 75.8% |  | 97.2% | 88% | 95.9% | 65.3% | 94.9% | 91% | 93.2% | 91.8% | 90.1% | 89.3% | 89.9% | 97.1%
5 | COc1ccc(C(=O)Nc2ncc(Cc3ccc(F)cc3)s2)cc1 | 30.7% | 40.9% | 34.6% | 28.7% | 6.59% (active) | 51.5% | -5.3% (active) | 23.3% | 27.8% | -16.2% (active) | 16.2% | 8.46% (active) | 60.2% | 29.6% | 7.03% (active) | 50.6% | 9.8% (active) | -9.59% (active) | 56% | 16.4%
6 | CCOC(=O)c1c(NC(=O)c2ccc(C(C)C)cc2)sc2c(CN(C)C)c(O)ccc12 | 82.2% | 85.2% | 79.2% | 89.9% | 6.2% (active) | 69.5% | 97.2% | 77% | -50.5% (active) | -24.5% (active) | 78.2% | -31.3% (active) | -45.5% (active) | 58.4% | 44.2% | 91.4% | 4.37% (active) | 75% | 67.3% | -64% (active)
7 | CC(=O)Cc1nsc(NC(=O)c2cc(-c3cc(Cl)cc(Cl)c3)oc2C)n1 | 101% | 96.3% | 100% | 95.9% | 103% | 105% | 86.6% | 94.3% | 98% | 107% | 108% | 100% | 111% | 104% | 105% | 88.1% | 99.4% | 98.5% | 89% | 105%
8 | CCCC(O)Cn1ncc(C(=O)OCC)c1NC(=O)NCc1ccccc1F (configuration not stated) | 81.1% | 96.8% | 95.6% | 105% | 97.8% | 92.1% | 57% | 82.4% | 95.6% | 116% | 99.7% | 66.7% | 98.9% | 91.3% | 101% | 96.3% | 89.9% | 107% | 72.4% | 93.1%
9 | C=C(C)[C@@H]1CC[C@]2(C(=O)NCCNCCN)CC[C@]3(C)[C@H](CC[C@@H]4[C@@]5(C)C/C(=C/c6ccncc6)C(=O)C(C)(C)[C@@H]5CC[C@]43C)[C@@H]12 | 97.2% | 100% | 94.2% | 101% | 99.2% | 75.5% | 94.7% | 99.9% | 90.2% | 88.9% | 106% | 86.4% | 106% | 96.7% | 103% | 88.5% | 100% | 95.1% | 105% | 89.8%
10 | CO[C@]12C=C/C(=C(/C(=O)OCc3cccnc3)C(=O)CCCCCCCC[C@@]3(OC)C=C/C(=C(/C(=O)OCc4cccnc4)C(=O)CCCCCCCC1)O3)O2 | -53.1% (active) | -45.6% (active) | 18.3% | 30.9% | 3.19% (active) | 2.61% (active) | -4.14% (active) | 10.7% | -38.4% (active) | -0.264% (active) | 20% | 1.46% (active) | -31.2% (active) | 13.9% | -87.2% (active) | 9% (active) | -0.607% (active) | 3% (active) | 33.6% | 3.57% (active)
11 | Cn1c(O)c(C=NCCN=Cc2c(O)n(C)c(=O)n(C)c2=O)c(=O)n(C)c1=O | 97% | 92.3% | 89.3% | 90.7% | 107% | 86.2% | 105% | 100% | 113% | 101% | 110% | 34.5% | 90.4% | 101% | 111% | 105% | 101% | 93.9% | 101% | 102%
12 | CN1CCN(Cc2ccc3c(NNC(=O)c4ccccc4)nc4cc(F)ccc4n23)CC1 | 29.9% | 12.6% | 28.2% | 24.1% | 3.88% (active) | 50.7% | 28% | 14.8% | 26.4% | 19.5% | 27.1% | 13.6% | 23.5% | 43.2% | 39% | 19.9% | 16.2% | 10.8% | 11.8% | 3.61% (active)
13 | COc1cc(NC(C)CCCNC(C)C)c2ncccc2c1OC (configuration not stated) | 89.5% | 95% | 99.7% | 98.3% | 98.6% | 74.6% | 69.6% |  | 86.8% | 90.6% | 113% | 104% | 105% | 89% | 95% | 105% | 99.9% | 85.6% | 107% | 97%
14 | CC1=Nc2cnc(Nc3ccc(OCCN4CCCCC4)cc3)nc2Nc2ccccc21 | 71.5% | 81.3% | 42% | 81.4% | 61.6% | 32% | 70.7% |  | 48.5% | 63.7% | 57.8% | 24.1% | 58.4% | 60.6% | 33.6% | 64.9% | 76.5% | 69.6% | 87.6% | 50.6%
15 | COc1cc(C(=O)n2nc(N3CCN(C)CC3)c3cc(N)ccc32)cc(OC)c1OC | 38.3% | 47.6% | 58.6% | 32.5% | 38.8% | 43% | -7.31% (active) | 65.3% | 24.7% | 107% | 22.5% | 10.4% | 65.3% | 50.3% | -13.3% (active) | 47.2% | 4.42% (active) | -14.1% (active) | 85.3% | 2.63% (active)
16 | CCOC(=O)c1cc(-c2ccc([N+](=O)[O-])cc2)n(-c2ccc(C(=O)O)c(O)c2)c1C | 58.8% | 83.5% | 103% | 103% | 65.2% | 49.6% | 9.5% (active) | 47.7% | 71.3% | 99.1% | 88.6% | 45.1% | 80.6% | 80.7% | 39% | 85.8% | 69.8% | 85.4% | 46.2% | 90%

Reference: PubChem BioAssay (NCI)
